Test results: PubChem BioAssay (NCI)
Compounds without any hit were thinned out: in the full panel of roughly 83,000, 20% have a hit.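 Single-dose data. Exposure time 48 hours. Values below 10 considered active.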 Activity calls are given as the source filed them.

Tests used:
Assay in all cases: NCI-60 one-dose screen, 48 h (100 = growth as untreated, 0 = no growth, -100 = all killed)
Details in all cases: 10 µM unless noted
NCI-H23 lung = test system: NCI-H23 lung
NCI-H226 lung = test system: NCI-H226 lung
NCI-H322M lung = test system: NCI-H322M lung
HOP-62 NSCLC = test system: HOP-62 NSCLC
NCI-H460 lung = test system: NCI-H460 lung
HOP-92 NSCLC = test system: HOP-92 NSCLC
NCI-H522 lung = test system: NCI-H522 lung
A549/ATCC NSCLC = test system: A549/ATCC NSCLC
786-0 renal = test system: 786-0 renal
COLO 205 colon = test system: COLO 205 colon
DU-145 prostate = test system: DU-145 prostate
K-562 leukemia = test system: K-562 leukemia
MALME-3M melanoma = test system: MALME-3M melanoma
MDA-MB-231 breast = test system: MDA-MB-231 breast
RXF 393 renal = test system: RXF 393 renal
SF-268 CNS = test system: SF-268 CNS
SF-295 CNS = test system: SF-295 CNS
SF-539 CNS = test system: SF-539 CNS
UACC-257 melanoma = test system: UACC-257 melanoma
M14 melanoma = test system: M14 melanoma

Measured: growth

COc1cccc(C2=NN3C(C2)c2cc(Br)cc(OC)c2OC32CCN(Cc3ccccc3)CC2)c1 (stereo not given)
inactive: NCI-H23 lung 95.7% | NCI-H226 lung 85.3% | NCI-H322M lung 103% | HOP-62 NSCLC 105% | NCI-H460 lung 101% | HOP-92 NSCLC 111% | NCI-H522 lung 96.2% | A549/ATCC NSCLC 102% | 786-0 renal 104% | COLO 205 colon 107% | DU-145 prostate 105% | K-562 leukemia 105% | MALME-3M melanoma 99.7% | MDA-MB-231 breast 109% | RXF 393 renal 115% | SF-268 CNS 94.5% | SF-295 CNS 101% | SF-539 CNS 105% | UACC-257 melanoma 104% | M14 melanoma 107%

O=C1c2cc3c(cc2-c2c1c1ccc(Cl)cc1c(=O)n2CCCN1CCOCC1)OCO3
inactive: NCI-H23 lung 47.9% | NCI-H226 lung 24.9% | NCI-H322M lung 89.6% | HOP-62 NSCLC 26.2% | NCI-H460 lung 18.1% | HOP-92 NSCLC 80.4% | NCI-H522 lung 53.5% | A549/ATCC NSCLC 48.7% | 786-0 renal 34.2% | COLO 205 colon 54.8% | DU-145 prostate 26.9% | K-562 leukemia 44.5% | MALME-3M melanoma 85.2% | MDA-MB-231 breast 111% | RXF 393 renal 92.7% | SF-268 CNS 43.6% | SF-295 CNS 27.9% | SF-539 CNS 22.7% | UACC-257 melanoma 91.8% | M14 melanoma 25.3%

O=c1c(F)cn(Cc2ccccc2CCl)c(=O)n1Cc1ccccc1CCl
active: NCI-H23 lung -63.1% | NCI-H226 lung -22% | NCI-H322M lung -19.3% | HOP-62 NSCLC -51.7% | NCI-H460 lung -75% | HOP-92 NSCLC -77.5% | NCI-H522 lung -61.6% | A549/ATCC NSCLC 1.3% | 786-0 renal -54.7% | COLO 205 colon -75.3% | DU-145 prostate -51.3% | K-562 leukemia -6.67% | MALME-3M melanoma -28.1% | MDA-MB-231 breast -19.4% | RXF 393 renal -30.7% | SF-268 CNS -16% | SF-295 CNS -62.4% | SF-539 CNS -24.1% | UACC-257 melanoma -48.1% | M14 melanoma -63.6%

CN(CCCCCl)P(=O)(OCc1ccc([N+](=O)[O-])o1)C(F)(F)c1ccc(CC(=O)NC[C@@H](O)/C=C\[C@@H](O)[C@H](CO)Cc2ccccc2)cc1 (stereo not given in full)
active: NCI-H522 lung -2.39%
inactive: NCI-H23 lung 92.8% | NCI-H226 lung 95.6% | NCI-H322M lung 96.6% | HOP-62 NSCLC 96.6% | NCI-H460 lung 102% | HOP-92 NSCLC 135% | A549/ATCC NSCLC 85.3% | 786-0 renal 107% | COLO 205 colon 103% | DU-145 prostate 105% | K-562 leukemia 50.2% | MALME-3M melanoma 92.1% | MDA-MB-231 breast 89.3% | RXF 393 renal 100% | SF-268 CNS 98.5% | SF-295 CNS 98.3% | SF-539 CNS 102% | UACC-257 melanoma 92.2% | M14 melanoma 95.3%

COc1ccc(-c2cc(=O)c3c(OC)c4ccoc4cc3o2)cc1
inactive: NCI-H23 lung 99.4% | NCI-H226 lung 95.5% | NCI-H322M lung 77.8% | HOP-62 NSCLC 108% | NCI-H460 lung 73.7% | HOP-92 NSCLC 90.1% | NCI-H522 lung 82.4% | A549/ATCC NSCLC 86.2% | 786-0 renal 116% | COLO 205 colon 102% | DU-145 prostate 106% | K-562 leukemia 88.2% | MALME-3M melanoma 113% | MDA-MB-231 breast 91.7% | RXF 393 renal 107% | SF-268 CNS 97.9% | SF-295 CNS 40.7% | SF-539 CNS 105% | UACC-257 melanoma 107% | M14 melanoma 115%

OC(COc1cccc2ccccc12)CN1CCN(c2ccccc2Cl)CC1 (stereo not given)
inactive: NCI-H23 lung 80.3% | NCI-H226 lung 106% | NCI-H322M lung 95.5% | HOP-62 NSCLC 88% | NCI-H460 lung 91.1% | HOP-92 NSCLC 74.5% | NCI-H522 lung 98.8% | A549/ATCC NSCLC 96.6% | 786-0 renal 91.4% | COLO 205 colon 104% | DU-145 prostate 109% | K-562 leukemia 99.3% | MALME-3M melanoma 108% | MDA-MB-231 breast 83.7% | RXF 393 renal 158% | SF-268 CNS 98.6% | SF-295 CNS 86.4% | SF-539 CNS 93.2% | M14 melanoma 84.7%
active: UACC-257 melanoma -1.88%

Fc1ccc(CNc2cccc3[nH]c(C(F)(F)F)nc23)cc1
active: HOP-92 NSCLC -9.4%
inactive: NCI-H23 lung 99.1% | NCI-H226 lung 93.1% | NCI-H322M lung 104% | HOP-62 NSCLC 80.3% | NCI-H460 lung 83% | NCI-H522 lung 79.7% | A549/ATCC NSCLC 89.2% | 786-0 renal 110% | COLO 205 colon 102% | DU-145 prostate 93.5% | K-562 leukemia 13% | MALME-3M melanoma 103% | MDA-MB-231 breast 73.8% | RXF 393 renal 99.1% | SF-268 CNS 76.9% | SF-295 CNS 89.9% | SF-539 CNS 97% | UACC-257 melanoma 101% | M14 melanoma 109%

COCCNc1ccc2c3c(cccc13)C(=O)N(CCN(C)C)C2=O
inactive: NCI-H23 lung 25.6% | NCI-H322M lung 23.1% | HOP-62 NSCLC 50.9% | HOP-92 NSCLC 18.4% | 786-0 renal 32.1% | DU-145 prostate 27.7% | MALME-3M melanoma 22.2% | MDA-MB-231 breast 46.6% | SF-268 CNS 26.3% | SF-295 CNS 16.8% | SF-539 CNS 22.9% | UACC-257 melanoma 16.8% | M14 melanoma 29%
active: NCI-H226 lung 5.99% | NCI-H460 lung -21.9% | NCI-H522 lung -25.6% | A549/ATCC NSCLC 5.73% | COLO 205 colon 6.86% | K-562 leukemia -7.82% | RXF 393 renal -23.7%
